From PubChem
Compounds with a hit are over-represented: about 11% of the library has one in this group of screens.
ERK AVP inh: vasopressin-driven ERK pathway inhibition | HEK293-V1b, vasopressin-stimulated pERK AlphaScreen | Potency, µM (doses to about 57.5 µM), inactives show top-dose activity, negative = inhibition, most hits filed as inhibitors | 72,000 compounds, 0.99% hits; further: nearly all actives have a fitted effect of over 55% in size
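Phosphorylated ERK1/2 detected via AlphaScreen bead proximity in lysates of V1b-expressing HEK293 cells given 25 nM vasopressin for 5 min after 30 min compound exposure (37 °C). AC50 from Hill equation; basal DMSO 0%, vasopressin 100%.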
HSD17B inh: inhibitors of human HSD17B10 dehydrogenase. Q99714. recombinant HSD17B10, NADH fluorescence kinetic. Potency, µM (highest dose often 57.1 µM), for the others: top-dose activity change, negative = inhibition, most hits filed as inhibitors. 75,000 compounds, 7.6% hits. AID 893;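 further: the protocol describes HADH2 (HSD17B10) and not the HSD17B4 of the title; nearly all actives have a fitted effect of over 70% in size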
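His-tagged E. coli-expressed HADH2 at 20 nM in 100 mM Tris-HCl pH 9.0 with 0.01 % Tween-20, preincubated 15 min with compound at room temperature. Reaction with 1 mM NAD+ and 90 uM beta-hydroxybutyryl coenzyme A; NADH fluorescence (360/450 nm) read kinetically over 4 min, last minus first point.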
Bst PK mod: alters activity of Bacillus stearothermophilus pyruvate kinase; Potency, µM; 51,000 compounds, 1.2% hits; purified pyruvate kinase, luminescence ATP production; ribose 5-phosphate activator present at AC10; AID 361; in the data active means potency below about 11 µM; inconclusive means mostly about 12 µM to 25 µM;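 the screen sought inhibitors and activators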;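 further: scaled between full activation by ribose 5 phosphate and full inhibition by luteolin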
Luciferase inh: blocks Photinus pyralis firefly luciferase activity; P08659; purified firefly luciferase, luminescence, 8 min; Potency, µM (top dose mostly 57.1 µM), for the others: at the highest dose activity change, negative = inhibition, hits mostly inhibitors; 72,000 compounds, 2.2% hits; further: nearly all actives have a fitted effect of over 40% in size
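Luminescence read-out after 8 min at room temperature; enzyme reaction used luciferin plus 10 uM ATP (linear range) in imidazole buffer pH 7.2 with KCl, MgCl2, Tween 20 and BSA. Each sample was run as a titration.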
ALOX15 inhib: blocks human 15-lipoxygenase activity; purified 15hLO-1, xylenol orange hydroperoxide absorbance; Potency, µM (highest dose often 57.1 µM), without a hit: top-dose activity change, negative = inhibition, most hits filed as inhibitors; 74,000 compounds, 1.4% hits; AID 887; further: nearly all actives have a fitted effect of over 55% in size
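Quantitative HTS in 25 mM Hepes pH 7.5 containing 0.01% Triton X-100: human 15hLO-1 at 40 nM, arachidonic acid at 50 uM, 6 min turnover. Product quantified via ferrous oxidation/xylenol orange, 573:405 nm absorbance ratio.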
HADH2 inh: inhibitors of human HADH2 dehydrogenase. Potency, µM (titrated, usually from 57.1 µM), without a hit: at the top dose activity change, negative = inhibition, actives largely listed as inhibitors. Q99714. AID 886. 73,000 compounds, 3.4% hits. recombinant HADH2, NADH fluorescence, beta-hydroxybutyryl-CoA; further: nearly all actives have a fitted effect of over 60% in size
Target sequence (Q99714 whole entry, looked up, one chain of several): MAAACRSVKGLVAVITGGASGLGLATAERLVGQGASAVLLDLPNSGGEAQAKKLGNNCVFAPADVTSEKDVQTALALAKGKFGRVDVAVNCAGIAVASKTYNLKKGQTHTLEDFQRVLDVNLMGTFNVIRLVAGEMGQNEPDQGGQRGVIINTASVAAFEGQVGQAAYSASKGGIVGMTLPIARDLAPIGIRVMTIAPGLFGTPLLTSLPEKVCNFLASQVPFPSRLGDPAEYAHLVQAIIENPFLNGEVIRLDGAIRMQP
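His-tagged recombinant enzyme from E. coli, 20 nM, preincubated 15 min RT with compound; reaction started with 1 mM NAD+ and 90 uM beta-hydroxybutyryl-CoA in 100 mM Tris-HCl pH 9.0. NADH fluorescence (ex 360/em 450) read over 4 min; last-minus-first difference.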
Active calls of the source: *; i = inactive; ? = inconclusive; · = no result given; ! = repeats disagree; [ ] = dose if it differs, or a comment. Unless noted, the call rests on the fitted dose curve; in most records, active means well fitted curve in the direction sought with a large enough effect; inconclusive means small, poorly fitted or top-dose-only effect, or another doubt; inactive means no such curve, though single readings can be large; an effect the other way counts as inactive or inconclusive. Unless noted, on the % scale 0 is the no-effect control and ±100 the full control effect; potency means the concentration at half of the fitted maximal effect.

SMILES	ERK AVP inh	HSD17B inh	Bst PK mod	Luciferase inh	ALOX15 inhib	HADH2 inh
O=C1NC(c2ccncc2)Nc2ccccc21 (configuration not stated)	1%	25µM*	>57	-32%	1%	-7%
CC(=O)N=c1c(C#N)cc2c(=O)n3cccc(C)c3nc2n1CC(C)C	·	25µM*	·	·	-14%	242%
N#CCCn1c(=O)c(-c2cccs2)nc2cnc(Oc3cccc(Cl)c3)nc21	-10%	3.2µM*	·	0%[11.4 µM]	-21%	67%
CC(C)NC[C@@H](O)c1ccc(O)c2ncccc12	4%[11.5 µM]	0%[11.4 µM]	·	-1%[11.4 µM]	24%[11.4 µM]	1%[11.4 µM]
Cc1ccc(CO)cc1	15%	6%	·	·	-6%	-11%
CCC(=O)Nc1nonc1-c1nc2ccccc2n1CC(C)C	5%	32µM*	>57	2%	-5%	-16%
COc1ccc(COC2OC[C@]3(C)[C@H]4C5=C(CN3C(=O)OC(C)(C)C)[C@H](C)C(CO)C(CO)C5CC[C@@H]24)cc1 (some centres not stated)	10%	0%	·	·	·	5%
O=C(c1ccncc1)N1CCC2(CCN(Cc3ccccc3)CC2)CC1	-1%	-3%	·	1%[11.4 µM]	5%	6%
CCN(CC)CCCCOc1ccccc1OC	-14%	1%	·	1%	-11%	4%
Cc1ccc(S(=O)(=O)N2CCN(c3nc4ccccc4nc3-n3nc(C)cc3C)CC2)cc1	42%	?	>57	0%	-26%	?
CCCCn1c(CCNC(=O)c2cccs2)nc2ccccc21	-25%	8%	>57	2%	2%	17%
CN(C)c1ncc2nc(-c3ccccc3)c(=O)n(CCC#N)c2n1	-28%	25µM*	·	1%[11.4 µM]	-26%	29%
O=C(O)c1cc(=O)c2cccc(O)c2[nH]1	2%	7%	·	·	-4%	·
COc1cc2c(C#N)c(N3CCN(c4ccccc4OC)CC3)nc(N)c2c(N)n1	25µM*	25µM*	·	-9%	-5%	?
CCCN1C(=O)c2ccc(C(=O)Nc3nccs3)cc2C1=O	-17%	4%	>57	13µM*	0%	-1%
CC(CCc1ccccc1)NCC(O)c1ccc(O)c(C(N)=O)c1 (configuration not stated)	-16%	25µM*	>26	1%[25.5 µM]	-2%	·
COc1ccc(-c2[nH]ncc2-c2ccc3c(c2)OCCO3)c(O)c1	-17%	-14%	>57	0%	?	-20%
Cc1ccc([C@@H](O)c2cnc(C)n2Cc2ccccc2)cc1	-9%[11.5 µM]	4%[11.4 µM]	·	0%[11.4 µM]	10%[11.4 µM]	1%[11.4 µM]
Cc1nnc2sc(-c3ccc(-c4ccc(Cl)c(C(F)(F)F)c4)o3)nn12	-12%	4µM*	>57	3%	8%	228%
COc1ccccc1CNc1ncncc1-c1ccccc1OC	-11%	1%	·	1%[2.29 µM]	18%	8%
CC(NC(=O)c1ccccc1)(C(=O)O)C(=O)O	26%[11.5 µM]	6%[11.4 µM]	·	-2%[11.4 µM]	10%[11.4 µM]	-8%[11.4 µM]
Cc1ccc2c(c1)c1c3n2CCN(C(=O)Cn2c(-c4ccccc4)noc2=O)C3CCC1 (configuration not stated)	-16%	-21%	>57	2%	-10%	-3%
COC(=O)CSC1=NS(=O)(=O)c2ccccc21	7%	-26%	·	-11%	6%	20µM*
CCOC(=O)N1CCN(C(=O)Nc2ccc3nc(-c4ccccn4)c(-c4ccccn4)nc3c2)CC1	0%	16µM*	·	0%	?	?
N[C@H](C(=O)O)[C@H](N)C(=O)O	1%[11.5 µM]	6%[11.4 µM]	·	2%[11.4 µM]	2%[11.4 µM]	14%[11.4 µM]
SMILES	ERK AVP inh	HSD17B inh	Bst PK mod	Luciferase inh	ALOX15 inhib	HADH2 inh
CCOC(=O)c1sc2nc(N3CCOCC3)c3c(c2c1N)CCN(C)C3	-17%	13µM*	>57	0%	-18%	?
O=C(Cc1ccccc1)Nc1nc2ccc(Cl)cc2c2nc(-c3ccco3)nn12	-14%	4µM*	·	-2%	?	-11%
C[C@@](O)(CNS(=O)(=O)c1ccccc1)c1ccccc1	2%[11.5 µM]	3%[11.4 µM]	·	3%[11.4 µM]	-4%[11.4 µM]	1%[11.4 µM]
CCN(CC(=O)O)C(=O)c1cccnc1	3%[11.5 µM]	6%[11.4 µM]	·	2%[11.4 µM]	-16%[11.4 µM]	-8%[11.4 µM]
CC(=O)Nc1ccc(S(=O)(=O)N2CCN(c3nc(NC4CCCC4)c4ccccc4n3)CC2)cc1	6%	16µM*	·	1%	-30%[11.4 µM]	?
CCc1ccc2c(-c3cccc(Cl)c3)nc(=O)n(CC)c2n1	-28%	32µM*	·	2%	-4%[25.6 µM]	4%
Cn1cnc([N+](=O)[O-])c1SCC(=O)O	-6%[11.5 µM]	3%[11.4 µM]	·	2%[11.4 µM]	0%[11.4 µM]	-2%[11.4 µM]
Cn1c([N+](=O)[O-])cnc1CN1CCN(CCO)CC1	7%[11.5 µM]	7%[11.4 µM]	·	6%[11.4 µM]	5%[11.4 µM]	3%[11.4 µM]
O=C(CC1Sc2ncnn2C1=O)Nc1ccc(Br)cc1 (configuration not stated)	?	10µM*	·	-2%	?	-18%
CCN(CC)CCC[C@H](C)Nc1c2ccc(Cl)cc2nc2ccc(OC)cc12	33%[25.7 µM]	6.3µM*	·	6.3µM*!	-4%[25.6 µM]	5%[25.6 µM]
Nc1nc2c(ncn2[C@@H]2O[C@H](CO)[C@@H](O)[C@H]2O)c(=O)[nH]1	-18%	6%	·	·	-3%[25.6 µM]	·
Nc1nnc(-c2cc3ccccc3oc2=O)s1	-23%	25µM*	·	-15%	-24%	-15%
O=C1c2ccccc2NC(c2ccncc2)N1c1ccccn1 (configuration not stated)	8%	32µM*	·	-2%	11%	32µM*
CCOc1cccc(C2C(C(=O)c3ccc(C)o3)=C(O)C(=O)N2c2nccs2)c1 (configuration not stated)	-4%	-11%	>57	0%	11%	-14%
Nc1c(S(=O)(=O)c2cccs2)c2nc3ccccc3nc2n1Cc1ccc2c(c1)OCO2	0%	13µM*	>57	-14%	?	?
CCCCN(CC)CCNC(=O)c1cc2c(=O)n(C)c3ccccc3c2n1C	-23%	32µM*	·	-1%	-3%	?
O=C(CCc1ccc(O)cc1)c1c(O)cc(O)cc1O[C@@H]1O[C@@H](CO)[C@@H](O)[C@@H](O)[C@H]1O	·	·	·	0%[11.4 µM]	·	?
N#CCCn1c(=O)c(CCc2ccccc2)nc2cnc(Nc3ccccc3)nc21	19%	55%	·	0%[11.4 µM]	-3%	-10%
CCOC(=O)c1sc(C)c2c1NC1(CCCCC1)NC2=O	-23%	32µM*	>57	-2%	-3%	60%
N#Cc1nc(-c2ccc(OCc3ccccc3)cc2)oc1NCCN1CCOCC1	?	32µM*	4.5*	3%	-5%	i
CC(C)NC(=O)N1CC[C@@]2(CCCN(S(C)(=O)=O)C2)C1	-6%	10%	·	1%[11.4 µM]	7%	0%
Cc1cc(NC(=O)c2oc3ccccc3c2C)ccc1-n1cnnn1	-4%	?	i	10µM*	-9%	30%
CCOC(=O)c1oc2nc(C(C)C)c3c(c2c1N)CC(C)(C)OC3	0%	16µM*	>57	1%	-20%	91%
